Test results reported in ChEMBL document CHEMBL3433997, “St. Jude Leishmania screening dataset” (2016).

target: Glucose transporter (Leishmania mexicana) (UniProt O61059); assay: ST_JUDE_LEISH: Cytotoxicity at 2uM final concentration against transgenic Leishmania Mexicana promastigotes LmGT2 that are glucose transport deficient and complemented with the L. Mexicana glucose transporter 2. Activity is measured by DNA content using SYBR green in vitro; format: functional

Compound	inhibition [%]
COc1ccc(NC(=O)c2ccc(NC(=O)c3ccc(Cl)cc3)cc2)cc1N1CCN(C)CC1	3.5
c1ccc(-n2cncn2)cc1	4.67
CNC(=O)c1ccc2nc(C3CC3)n(CC3CCN(S(=O)(=O)c4cccc(Cl)c4)CC3)c2c1	2.49
CCN(CC)CC(O)c1cc(-c2ccc(C)cc2)nc2c(C)cc(C)cc12 (stereo not given)	-1.02
CCCN(Cc1ccc(OCC)cc1)Cc1cc(=O)c2cc(Cl)ccc2[nH]1	7.1
CCCCCCCN1CC[C@@H](CCCc2ccnc3ccc(OC)cc23)[C@@H](CCN)C1	0.84
Cc1cccc(-c2ccc(CNC3CCN(CC4Cn5c(=O)ccc6ccc(F)c4c65)CC3)cn2)c1 (stereo not given)	1.89
CC(C)c1ccc(CN2CCCCC(NC(=O)c3cc(-c4ccccc4F)cs3)C2)cc1 (stereo not given)	11.2
O=C(NCC1CCC(CNCCc2ccccc2)CC1)Nc1ccc(Cl)c(Cl)c1 (stereo not given)	-2.11
O=C(NCCCCCN1CCC(c2c[nH]c3ccccc23)CC1)Nc1ccc(Cl)c(Cl)c1	1.89
COc1ccc(S(=O)(=O)NCC2CCCN(CCCCCNC(=O)/C=C/c3ccc(Cl)c(Cl)c3)C2)cc1 (stereo not given)	3.47
O=C(Nc1ccccc1C(F)(F)F)Nc1nn(Cc2c(F)cccc2Cl)cc1Br	3.18
Cc1cccc2nc(-c3ccc(-c4ccc(NC(=O)Nc5ccc(Cl)cc5)cc4)s3)[nH]c12	0.32
Cc1ccc(NC(=O)c2ccc3ncccc3c2)cc1OC1CCN(C(C)C)C1 (stereo not given)	9.34
COc1ccc(C2C(C(=O)Nc3ccccc3)=C(C)Nc3c(C(=O)Nc4ccccc4)cnn32)cc1 (stereo not given)	0.09
FC(F)(F)c1cccc(Nc2nc(-c3ccccc3)nc3ncccc23)c1	3.04
Cc1cccc2nc(-c3ccc(-c4ccc(C(=O)NCCN5CCCC5)cc4)cc3)[nH]c12	-0.61
c1ccc(Oc2ccc(Nc3ccnc4cc(-c5ccc(CNCCN6CCOCC6)o5)ccc34)cc2)nc1	2.3
CCc1c(C(=O)NC2CCC(N3CCC(c4ccccc4OC)CC3)CC2)[nH]c2ccc(Br)cc12 (stereo not given)	-0.91
COc1ccc2c(NCCc3ccccc3)cc(-c3ccccc3)nc2c1	4.05

Compound	inhibition [%]
COc1ccc(-c2ccc(CNC3Cc4ccccc4C3)cc2)cc1S(=O)(=O)NCCN1CCCC1	-0.28
C=CCc1c(C(=O)NCC23CC4CC(CC(C4)C2)C3)nc2ccccc2c1O	3.24
N#Cc1ccc2[nH]cc(C(=O)CCCCCN(Cc3ccccc3)Cc3ccccc3)c2c1	-0.24
COc1ccc(CN2CCCN(Cc3cccc(C(=O)Nc4ccc(C)c(F)c4)c3)CC2)cc1	1.49
COc1cccc(-c2cc(C(=O)Nc3ccc4[nH]c(-c5ccccc5)nc4c3)[nH]n2)c1	1.09
Cc1[nH]c(C)c(-c2ccc(Oc3ccc(Cl)cc3)cc2)c(=O)c1Cl	1.25
Cc1cc(OCCCN2CCC(NS(=O)(=O)c3cccc(Br)c3)C2)c2ccccc2n1 (stereo not given)	1.56
NCc1ccc(CNCc2ccc(-c3ccc(-c4nc5cc(C(F)(F)F)ccc5[nH]4)s3)cc2)cc1	0.6
CN1CCC(NCc2cccc(-c3cnc(NCc4ccccc4)nc3)c2)CC1	1
O=C(NCCNc1ccnc2cc(Cl)ccc12)c1ccccc1F	-0.19
NCC1CCCN1Cc1ccc(-c2cccc(-c3nc4cc(F)ccc4[nH]3)c2)cc1 (stereo not given)	1.35
CN1CCN(c2ccnc3ccc(NC(=O)Nc4ccc5c(c4)CCC5=O)cc23)CC1	5.45
O=C(Cc1ccc(-c2ccccc2)cc1)N[C@H]1CCN(Cc2ccc(OCCCN3CCCCC3)cc2)C1	8.12
FC(F)(F)c1ccc2[nH]c(-c3cccc(-c4ccc(CNCc5cnn(-c6ccccc6)n5)cc4)c3)nc2c1	2.19
CCCC(=O)Nc1ccc(Cl)c(NC(=O)COc2cc(C)ccc2C(C)C)c1	8.05
COc1ccccc1C1CCN(C2CCC(NC(=O)/C=C/c3cc(C(F)(F)F)cc(C(F)(F)F)c3)CC2)CC1 (stereo not given)	-2.77
CCOC(=O)C1=C(C)NC(Cn2ccnc2)=C(C(=O)OCC)C1c1ccc(C(C)(C)C)cc1 (stereo not given)	2.07
O=C1CCCN1CCCNCc1ccc(-c2cccc(-c3nc4cc(F)ccc4[nH]3)c2)cc1	-2.7
c1ccc(-c2nnc(-c3ccccn3)nc2NC2CCCCC2)cc1	71.2
O=C(CC1SC(N2N=C(c3cccs3)CC2c2ccccc2)=NC1=O)Nc1ccccc1F (stereo not given)	3.51
